# Screening results deposited in PubChem by NMMLSC.
# In the library only some 0.4% were active in any assay of this set; here they are far more common.
# HRas wt GTP bind = modulators of GTP binding to HRas wildtype, primary screen, biochemical, bead-based flow cytometry, multiplex; GTPase HRas (Homo sapiens), P01112; GST-Ras wt beads, Bodipy-FL-GTP binding; actives lie on both sides; GTP binding activity, % at 10 µM; 0.14% of 190,000 active; AID 759, 2007;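 active means GTP binding activity at least 20% away from the 100% baseline, either lowered as inhibitor or raised as activator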;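 further: 0% = unlabeled GTP competition control and 100% = no-compound control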
# Target sequence (P01112 whole entry, looked up): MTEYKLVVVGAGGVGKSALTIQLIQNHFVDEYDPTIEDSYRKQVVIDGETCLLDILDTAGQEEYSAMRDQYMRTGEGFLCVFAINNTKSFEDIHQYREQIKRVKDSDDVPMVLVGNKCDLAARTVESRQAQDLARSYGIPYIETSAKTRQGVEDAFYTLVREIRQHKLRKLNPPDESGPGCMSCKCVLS
# Rac1 wt modul = wildtype Rac1 GTP binding modulators, primary screen, biochemical, GST-Rac1 beads, flow cytometry, multiplex | Ras-related C3 botulinum toxin substrate 1 (Homo sapiens), P63000 | fluorescent GTP binding; actives lie on both sides; 0 = cold GTP competed, 100 = untreated | GTP binding activity (% of control), % at 10 µM | 0.27% of 190,000 active | AID 757, 2007;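 active means GTP binding activity at least 20 points away from the 100% control level, either lower or higher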
# Rab7 wt modul = modulators of GTP binding to Rab7, primary screen, biochemical, wildtype, multiplex bead flow cytometry; 0.055% of 190,000 active; GTP binding activity (percent of control), % at 10 µM; GST-Rab7 beads, fluorescent GTP binding; actives lie on both sides; untreated = 100%, excess cold GTP = 0%; Rab7 GTPase wild type (dog), Bodipy-FL-GTP binding; AID 758, 2007;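 active means fluorescent GTP binding to Rab7 beads changed by at least 20 points from the 100% baseline, either direction, mostly lower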;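 further: median green fluorescence of bound Bodipy-FL-GTP per Rab7 bead population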
# Rab2 wt GTP = modulators of GTP binding to Rab2A wildtype, primary screen, biochemical, dog, bead-based flow cytometry, multiplex | GST-Rab2 wt beads, Bodipy-GTP binding | GTP binding activity, % at 10 µM | 0.19% of 190,000 active | AID 760, 2007;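 active means GTP binding activity at least 20 points away from 100%, either lowered or raised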;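 further: 0% = beads with excess unlabeled GTP and 100% = no-compound control corrected for plate trend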
# Rac1 act GTP bind = GTP binding modulators of activated mutant Rac1, primary screen, biochemical, bead-based flow cytometry, multiplex, fluorescent GTP; Ras-related C3 botulinum toxin substrate 1 (Homo sapiens), P63000; GST-Rac1 activated beads; actives lie on both sides; 100% means binding = to untreated wells; percent activity (GTP binding), % at 10 µM; 0.11% of 190,000 active;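 active means GTP binding at least 20 percentage points away from the 100% baseline, in either direction, so actives lie on both sides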
# Cdc42 wt GTP = modulators of GTP binding to wildtype Cdc42, primary screen, biochemical, multiplex bead flow cytometry, Bodipy-GTP; Cell division control protein 42 homolog (Homo sapiens), P60953; GST-Cdc42 beads; actives lie on both sides; percent activity (GTP binding), % at 10 µM; 0.2% of 190,000 active; AID 761, 2007;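 active means percent activity GTP binding at least 20 points away from the 100% baseline, either down as inhibitor or up as activator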;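 further: median bead fluorescence of bound Bodipy-FL-GTP at 100 nM; 0% = excess unlabeled GTP control and 100% = no compound control; below 100% means less GTP binding so inhibitor and above means activator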
# Target sequence (P60953 whole entry, looked up): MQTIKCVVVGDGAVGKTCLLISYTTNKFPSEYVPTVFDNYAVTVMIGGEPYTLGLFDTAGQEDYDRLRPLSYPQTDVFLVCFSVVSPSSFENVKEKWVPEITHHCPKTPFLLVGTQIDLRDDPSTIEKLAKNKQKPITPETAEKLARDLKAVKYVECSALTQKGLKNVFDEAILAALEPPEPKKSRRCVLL
# The depositor's hits bear a star; ? = inconclusive; nt = no result shown; [ ] = dose if it differs, or a comment.
SMILES,HRas wt GTP bind,Rac1 wt modul,Rab7 wt modul,Rab2 wt GTP,Rac1 act GTP bind,Cdc42 wt GTP
O=C(N=Nc1c(O)[nH]c2ccc([N+](=O)[O-])cc12)c1cc(-c2ccccc2Cl)nc2ccccc12,96,100,96,96,99,102
O=C(O)c1ccccc1C(=O)OCc1ccccc1,136*[activator],160*[activator],?,134*[activator],?,115
COC(=O)C1=C(C)NC(=O)/C1=C\c1cc(C)n(-c2c(C)cccc2C)c1C,122*[activator],113,112,123*[activator],110,121*[activator]
CC(C)N(CCc1ccncc1)C(=O)Nc1ccc(Cl)c(Cl)c1,100,102,98,99,98,99
COc1cccc(Nc2ncc(C(=O)O)c3ccccc23)c1,104,102,95,102,100,105
O=C(CCc1nc2ccccc2c(=O)[nH]1)OCC(=O)N1CCc2ccccc21,98,101,106,98,95,97
O=C(CN1CCN(c2ccccc2)CC1)Nc1ccccc1Sc1ccccc1,102,105,102,100,98,98
CCOc1ccc(N(C(=O)CNC(=O)c2ccco2)C(C(=O)NC2CCCC2)c2ccncc2)cc1 (configuration not stated),95,101,97,98,96,99
Cc1cc(C(=O)Oc2ccccc2C(=O)O)c(C)o1,110,127*[activator],104,116,119,120*[activator]
Cc1nc2nc(SCC(=O)NCc3ccco3)nn2c(C)c1Cc1c(F)cccc1Cl,97,95,96,97,96,95
Cc1nnc2ccc(-c3cccc(NC(=O)c4ccc(Cl)nc4)c3)nn12,91,86,95,91,91,91
Cc1ccc(NCC(=O)c2ccccc2)cc1Cl,78*,91,82,88,92,93
NC(=O)c1c(NC(=O)c2cnccn2)sc2c1CCCC2,83,70*,87,80,85,82
CC(SC(=S)N(C)Cc1cccs1)C(=O)O (configuration not stated),140*[activator],196*[activator],136*[activator],140*[activator],144*[activator],168*[activator]
COc1ccc(-c2c(C)[nH]n3c(=O)c(Cc4ccccc4)c(C)nc23)cc1,81,87,93,77*,93,95
O=C(O)c1cc([N+](=O)[O-])ccc1NCc1ccccc1Cl,125*[activator],146*[activator],114,129*[activator],133*[activator],129*[activator]
Cc1cc(=O)[nH]c2ccccc12,107,107,107,105,101,108
CN(C)CCCNc1cn[nH]c(=O)c1Cl,98,101,99,99,99,102
O=C(O)C1=C[C@H](c2ccc(C(F)(F)F)cc2)C[C@H](OCc2ccc(CO)cc2)O1,80,77*,90,76*,76*,74*
O=C(c1ccco1)N(Cc1ccccc1)Cc1ccccn1,96,99,99,96,96,97
Cc1ccccc1Nc1n[nH]c(C)c1[N+](=O)[O-],97,99,98,99,100,98
NC(=S)N=Nc1c(O)[nH]c2cc(F)c(F)cc12,80,81,90,78*,89,91
COc1ccccc1-n1cc(CN2CCN(C3CCCC3)C(CCO)C2)cn1 (configuration not stated),99,105,100,100,100,102
COc1cc2[nH]c(=O)n(C3CCCCC3)c(=O)c2cc1OC,102,106,102,101,98,103
N#CCc1c(C#N)c(N)nc(N2CCN(S(=O)(=O)c3ccccc3)CC2)c1C#N,93,95,97,94,94,95
SMILES,HRas wt GTP bind,Rac1 wt modul,Rab7 wt modul,Rab2 wt GTP,Rac1 act GTP bind,Cdc42 wt GTP
COc1ccc(C(CC(=O)O)NC(=O)c2cc3cc(Br)ccc3oc2=O)cc1OC (configuration not stated),83,80,83,76*,76*,77*
O=C(CCCCCNC(=O)c1ccccc1)N=Nc1c(O)[nH]c2c(Br)cc(Br)cc12,97,99,112,98,90,92
COc1ccc(-c2nnc(SCC(=O)c3cccs3)o2)cc1,42*,58*,59*,60*,62*,54*
Nc1nonc1C(=O)NCCN=Cc1cc(Cc2ccccc2)cc(Br)c1O,117,128*[activator],114,122*[activator],119,125*[activator]
CSc1nc(Cc2ccccc2)cc(=O)[nH]1,116,127*[activator],111,120*[activator],122*[activator],120*[activator]
Cc1c(CCC(=O)O)c(=O)oc2cc(O)ccc12,101,100,102,98,99,102
COc1ccc(-c2nnn(CC(=O)N(CCCN3CCOCC3)C(C(=O)NC3CCCC3)c3ccco3)n2)cc1 (configuration not stated),97,101,96,96,94,102
CC(C)Oc1ccc(/C=N/NC(=O)c2ccc(N(Cc3ccccc3)S(C)(=O)=O)cc2)cc1,84,74*,87,74*,85,84
CCC(C(=O)NC1CCCC1)N(C(=O)Cn1nnc(-c2ccc(C)o2)n1)c1cnc2ccccc2c1 (configuration not stated),104,125*[activator],101,105,106,107
Cc1ccnc(NC(=O)COc2ccc3oc4c(c3c2)CCCC4)c1,101,103,98,99,98,99
c1ccc(OCc2cc(-c3ccccc3)no2)cc1,96,102,95,97,97,96
Cc1cc(NC(=O)CSc2nc(-c3ccccc3)c(C#N)c(=O)[nH]2)no1,75*,77*,77*,78*,76*,75*
Cc1nc2nc(SCC(=O)O)nn2c(C)c1Cc1ccccc1Cl,84,90,83,78*,81,82
O=C1CC(c2ccc(F)cc2)Sc2ccccc2N1 (configuration not stated),114,129*[activator],111,106,109,116
COc1cc2c(C)nc3c(c(C)nn3-c3ccccc3)c2cc1OC,85,72*,95,83,89,83
O=c1c2ccccc2nc(-c2cccs2)n1-c1cccc2ccccc12,99,102,98,98,97,96
